Reference: PubChem BioAssay (NCI)
The panel holds about 79,000 compounds, 15% with a hit somewhere; the sample as a whole holds those more often. Unmarked numbers belong to inactive results. The source made the active and inactive calls. Rule as the data show it: active = growth inhibition above about 70%; inactive = the rest.

Columns and labels:
[1] = NCI Yeast Anticancer Drug Screen. Data for the rad50 strain (AID 155);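 also: 0% = growth of vehicle-only cultures of the same strain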; details: S. cerevisiae rad50 strain growth inhibition, hits give high values
Method in brief: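 Inhibition values express reduced yeast growth in compound-treated cultures relative to vehicle-treated controls.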

[2] = NCI Yeast Anticancer Drug Screen. Data for the mec2-1 strain (AID 157); details: S. cerevisiae mec2-1 strain, hits give high values
Method in brief: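 Each compound was tested on mec2-1 yeast, a strain altered in DNA damage repair or cell cycle control. Growth inhibition is reported relative to vehicle.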

[3] = NCI Yeast Anticancer Drug Screen. Data for the sgs1 mgt1 strain (AID 161);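 also: 0% = growth of cultures given vehicle only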; details: S. cerevisiae sgs1 mgt1 strain, hits give high values
Method in brief: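 Mutant yeast exposed to compound; growth scored against vehicle-only wells.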

[4] = NCI Yeast Anticancer Drug Screen. Data for the cln2 rad14 strain (AID 165);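 also: 0% = growth equal to vehicle treated cultures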; details: S. cerevisiae cln2 rad14 strain, hits give high values
Method in brief: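 Test compounds were added to cln2 rad14 yeast cultures; inhibition of growth was then determined by comparison with vehicle treatment.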

[5] = NCI Yeast Anticancer Drug Screen. Data for the bub3 strain (AID 167); details: S. cerevisiae bub3 mutant strain, hits give high values
Method in brief: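 Steps: expose the mutant yeast strain to compound; grow alongside vehicle-treated cultures; measure growth; express inhibition against the vehicle cultures.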

[6] = NCI Yeast Anticancer Drug Screen. Data for the mlh1 rad18 strain (AID 175); details: S. cerevisiae mlh1 rad18 strain growth inhibition, hits give high values
Method in brief: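 Inhibition values reflect reduced growth of mutant yeast versus vehicle-treated controls following compound exposure; the mutations affect DNA damage repair.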

[7] = at 5.0 µM (retest, dose inferred, filed as 0.5)
[8] = at 50.0 µM (retest, dose inferred, filed as 5.0)

SMILES | growth inhibition [1, 7] | growth inhibition [1, 8] | growth inhibition ([1]; at 50.0 µM) | growth inhibition [2, 7] | growth inhibition [2, 8] | growth inhibition ([2]; at 50.0 µM) | growth inhibition [3, 7] | growth inhibition [3, 8] | growth inhibition ([3]; at 50.0 µM) | growth inhibition [4, 7] | growth inhibition [4, 8] | growth inhibition ([4]; at 50.0 µM) | growth inhibition [5, 7] | growth inhibition [5, 8] | growth inhibition ([5]; at 50.0 µM) | growth inhibition [6, 7] | growth inhibition [6, 8] | growth inhibition ([6]; at 50.0 µM)
C[CH2][Pb]([CH2]C)([CH2]C)[O]C(C)=O | 33% | 48% | 84.8% (active) | 43% | 40% | 76% (active) | 11% | 98% (active) | 86.8% (active) | 29% | 96% (active) | 52.7% | 26% | 97% (active) | 82.4% (active) | 35% | 59% | 77.1% (active)
CCC[CH2][Sn]1([CH2]CCC)[O]C(=O)c2cccc(OC)c2[O]1 | 93% (active) | 99% (active) | 97.8% (active) | 95% (active) | 99% (active) | 98% (active) | 93% (active) | 98% (active) | 99.2% (active) | 93% (active) | 98% (active) | 98.4% (active) | 94% (active) | 97% (active) | 98.4% (active) | 88% (active) | 98% (active) | 98.9% (active)
O=[As]c1ccccc1O (centres undefined) | 1% | 96% (active) | 96.6% (active) | 0% | 98% (active) | 98.1% (active) | 2% | 98% (active) | 90.3% (active) | -9% | 98% (active) | 92.2% (active) | -5% | 97% (active) | 97.3% (active) | -1% | 98% (active) | 96.5% (active)
